# Compound activity (PubChem)
# HTT-AS act – Primary qHTS for Identification of Small Molecule Activators of Huntingtin-Antisense Promoter Activity | HEK293 HTT-AS promoter firefly luciferase reporter, 24 h; response scale: percent change from vehicle, -100% = no light | Potency, µM (doses to about 57.5 µM), without a hit: at the top dose activity change, positive = activation, usual class: activators | 48,000 compounds, 0.24% hits; further: nearly all actives have a fitted effect of over 55% in size
#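 Luminescence was read after Dual-Glo reagent and a 10 min room-temperature incubation. Values were normalized to vehicle (0% activity) and zero RLU (-100% activity). Reporter HEK293 cells had been exposed to compounds (up to 57.5 uM final) for 24 h.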
# HTT promoter inh – Primary qHTS for Identification of Small Molecule Inhibitors of Huntingtin Promoter Activity | HEK293 HTT promoter firefly luciferase reporter, 24 h | Potency, µM (doses to about 57.5 µM), without a hit: at the top dose activity change, negative = inhibition, usual class: inhibitors | 48,000 compounds, 0.93% hits; further: nearly all actives have a fitted effect of over 50% in size
#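 HEK293 cells carrying firefly luciferase reporters were seeded at 2,500 per well in Opti-MEM and cultured for 24 h. They were then treated with compounds at up to 57.5 uM final for 24 h at 37 degrees C before Dual-Glo luminescence readout.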
# TSG101-PTAP inh – qHTS Validation Assay for Inhibitors of HIV-1 Budding by Blocking the Interaction of PTAP/TSG101: Sytravon Library Screen; Tumor susceptibility gene 101 protein (Homo sapiens), Q99816; Fluorescence polarization, FITC-PTAP peptide/Tsg101, 20 min; Potency, µM (top dose mostly 115 µM), most hits filed as inhibitors; 44,000 tested, under 10 active; further: 0% is about no effect
# Target sequence (Q99816 whole entry, looked up): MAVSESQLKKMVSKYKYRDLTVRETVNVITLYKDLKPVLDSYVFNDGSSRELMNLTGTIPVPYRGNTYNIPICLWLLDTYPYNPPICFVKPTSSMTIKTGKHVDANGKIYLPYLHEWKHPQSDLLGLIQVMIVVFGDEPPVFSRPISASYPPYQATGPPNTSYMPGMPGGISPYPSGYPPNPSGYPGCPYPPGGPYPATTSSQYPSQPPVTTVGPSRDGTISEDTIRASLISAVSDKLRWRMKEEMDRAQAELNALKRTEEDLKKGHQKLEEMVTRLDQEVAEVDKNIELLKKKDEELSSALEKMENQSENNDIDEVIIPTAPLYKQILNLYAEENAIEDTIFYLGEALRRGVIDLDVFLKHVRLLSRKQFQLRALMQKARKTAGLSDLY
#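 FITC-labeled PTAP peptide (50 nM final) binding to Tsg101 binding domain (10 uM final) read by fluorescence polarization after 20 min at r.t. in HEPES pH 7.5 buffer. Actives by CRC class, <25 µM.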
# FH mod – Identification of activators of human fumarate hydratase by quantitative high-throughput screening. Fumarate hydratase, mitochondrial (Homo sapiens), P07954. FH coupled MDH/diaphorase resazurin fluorescence, 15 min. Potency, µM (top dose mostly 79.9 µM), for inactives: at the top dose activity change, negative = inhibition, usual class: inhibitors. 54,000 compounds, 0.22% hits; further: on the % scale 0 is the no-effect control and ±100 the full control effect; the screen sought activators but most active calls are inhibition curves; nearly all actives have a fitted effect of over 45% in size
# * marks the source's active call; other numbers are inactive results; i = inactive; ? = inconclusive; · = no result given; ! = a repeat was not active; [ ] = remark or other dose. Shown are actives, neighbours in structure and some others; about 1.3% of the full set was active somewhere. The call rests on the fitted dose curve; in most records, active means well fitted curve in the direction sought with a large enough effect; inconclusive means small, poorly fitted or top-dose-only effect, or another doubt; inactive means no such curve, though single readings can be large; an effect the other way counts as inactive or inconclusive. Potency means the concentration at half of the fitted maximal effect.
SMILES,HTT-AS act,HTT promoter inh,TSG101-PTAP inh,FH mod
NC(=O)c1ccccc1Nc1ccnc(Nc2cccc(O)c2)n1,·,·,·,-10%
COc1ccc(-c2nc(CSCC(=O)N3CCN(c4cccc(C)c4C)CC3)c(C)o2)cc1OC,-61%,13µM*,i,?
Cc1ccc(S(=O)(=O)N2CCC(c3ccncc3)CC2)c(C)c1,-84%,16µM*,i,-2%
COc1cccc(-c2cn3ncsc3n2)c1,2.5µM*,58%,i,-13%
CC(C)(C)c1ccc(CNC(=S)NCc2ccc(NS(C)(=O)=O)c(F)c2)cc1,·,·,·,-16%
COc1cc2nc(=NC(=O)c3cccnc3)n3c(c2cc1OC)NCC3,·,·,·,1%
CN1CCc2c(sc(NC(=O)CSc3ccc(F)cc3)c2-c2nc3ccccc3s2)C1,-19%,-17%,?,4%
O=Nc1ccc2oc(=O)ccc2c1,·,·,·,1µM*
[N-]=[N+]=Nc1ccc(C(=O)CSC[C@H](NC(=O)CC[C@H](N)C(=O)O)C(=O)NCC(=O)O)cc1,·,·,·,32µM*
COc1cc2ncnc(Nc3ccc(O)c(Br)c3)c2cc1OC,·,·,·,-7%
O=C(/C=C/c1ccc(O)cc1)OCC1OC(O)C(OC2OC(CO)C(O)C(O)C2O)C(O)C1O (stereo unspecified),·,·,·,1%[53.3 µM]
NCc1c[nH]c(=S)n1[C@@H]1CCc2c(F)cc(F)cc2C1,·,·,·,6%
N#C/C(=C\c1ccc(-c2ccc(Cl)c(C(=O)O)c2)o1)c1nc2ccccc2[nH]1,5%,8%,i,40µM*
Cc1ccc(NC(=O)c2cc(-c3cccs3)on2)cc1C,8.9µM*,63%,i,9%
C/C=C/c1ccc(O)c(OC)c1,-8%,3%,·,?
COC(=O)C1=C(C)NC(C)=C(C(=O)OC)C1c1ccccc1[N+](=O)[O-],28%,9%,·,16µM*!
Cc1ccc2nc(/C(C#N)=C/c3ccc(-c4cccc(Cl)c4)o3)[nH]c2c1,-17%,-7%,i,-3%
CCOC(=O)c1c(C)oc2nc(C)nc(N3CCN(c4cccc(C(F)(F)F)c4)CC3)c12,-65%,25µM*,i,-23%
N#Cc1cc([N+](=O)[O-])c2sc(C(N)=O)[n+]([O-])c2c1,·,·,·,20µM*!
CCN(Cc1cc(Nc2nc(C)cn3c(-c4cn[nH]c4)cnc23)sn1)C(C)(C)CO,·,·,·,-13%
O=C(Nc1ccc(Br)cc1)C1CCCN1S(=O)(=O)c1ccc(F)cc1 (stereo unspecified),-42%,35µM*,i,-12%
Nc1c2ccccc2nc2ccccc12,-36%,?,·,-2%[53.3 µM]
COc1ccc2nc(NC(=O)c3cc(=O)c4ccccc4o3)sc2c1,3.2µM*,67%,i,-2%
COc1ccc(CCNS(=O)(=O)c2ccc(N3CCCCS3(=O)=O)cc2)cc1,-29%,?,i,-16%
Cc1cnc(-c2ccccc2C(C)C)nc1NCc1ccc(-n2ccnn2)cc1,·,·,·,-3%
SMILES,HTT-AS act,HTT promoter inh,TSG101-PTAP inh,FH mod
CC(=O)Nc1nc(C)c(-c2nc(N3CCCC(O)C3)no2)s1 (stereo unspecified),·,·,·,-4%
Cc1ccc(NC(=O)/C(C#N)=C/c2ccc(C(C)C)cc2)cc1C,-11%,-13%,i,-1%
COc1ccc2c(c1O[C@H]1CCNC1)CCC2,·,·,·,0%
COc1c(C)cc(NC(=O)c2nn(Cc3ccc(F)cc3)c3c2CN(C(=O)c2ccc[nH]2)C[C@]3(C)C(N)=O)cc1C,·,·,·,-14%[20.6 µM]
CC(=O)c1ccc(NC(=O)c2ccc(-c3nc(CSc4ccccc4)c(C)o3)cc2)cc1,-31%,?,i,6%
CC(=O)OC[C@]12[C@@H](OC(=O)c3ccoc3)C[C@@H]3[C@@H](OC(C)=O)[C@]1(OC3(C)C)[C@@](C)(O)C[C@H](OC(=O)c1ccoc1)[C@@H]2OC(=O)c1ccoc1,·,·,·,2%[20.6 µM]
COc1ccc(C(=O)Nc2cc(C(C)C)c(O)c(S(=O)(=O)c3ccc(Cl)cc3)c2C)cc1,?,-5%,i,-16%
Cc1ccc(C(=O)Nc2ccc(S(=O)(=O)O)c3cc(S(=O)(=O)O)cc(S(=O)(=O)O)c23)cc1NC(=O)c1cccc(NC(=O)Nc2cccc(C(=O)Nc3cc(C(=O)Nc4ccc(S(=O)(=O)O)c5cc(S(=O)(=O)O)cc(S(=O)(=O)O)c45)ccc3C)c2)c1,1%,-3%,·,14µM*
COc1ccc(-c2nc(CSCC(=O)N3CCN(c4cc(Cl)ccc4C)CC3)c(C)o2)cc1,-55%,13µM*,i,?
CCS(=O)(=O)c1ncc(Cl)c(C(=O)N(Cc2ccccc2)Cc2ccco2)n1,-94%,35µM*,i,4%
CC[C@H]1OC(=O)[C@H](C)[C@@H](OC2C[C@@](C)(OC)[C@@H](O)[C@H](C)O2)[C@H](C)[C@@H](OC2O[C@H](C)C[C@H](NC)[C@H]2O)[C@](C)(O)C[C@@H](C)CN(C)[C@H](C)[C@@H](O)[C@]1(C)O (stereo partly specified),·,·,·,2%
CCc1ccccc1NC(=O)CCc1c(C)nc2cc(-c3ccccc3)nn2c1C,-57%,?,i,-6%
CCCCN(CC)c1nc(C)nc2c1c(C)cn2-c1c(C)cc(C)cc1C,·,·,·,0%
COc1ccc(CNc2nc(-c3ccco3)nn2C(=O)c2ccccc2C)cc1,8.9µM*,16%,i,-23%
Cc1nc2cc(-c3ccccc3)nn2c(C)c1CCC(=O)N1CCN(c2ccccc2)CC1,-67%,2.5µM*,i,-10%
Cc1ccc(NCc2cccn2-c2nnc(N3CCC(C(=O)NCc4ccc(OC(C)C)cc4)CC3)s2)cc1,-43%,28µM*,i,-15%
